Values joined by “and” are separate entries in the source; they are usually repeats but may differ in a detail not shown here. Identical values can stand only once. Hit rate of the full screen: of about 16,000 compounds, about 5,100 (32%) were called active. About 25% were inconclusive and are not listed. Calls follow the shape of the dose curve; as a rule, active = well fitted curve in the direction sought with a large enough effect; inconclusive = small, poorly fitted or top-dose-only effect, or effect the other way; inactive = no such curve, though single readings can be large or run the other way. This is one part of the list.

As usually defined, the AC50 is the concentration at which the activity in the assay is half-maximal.
% is scaled to controls: 0 for no effect and ±100 for the full control effect.

Chain of Cytochrome P450 3A4 (Homo sapiens) (P08684 whole entry, looked up): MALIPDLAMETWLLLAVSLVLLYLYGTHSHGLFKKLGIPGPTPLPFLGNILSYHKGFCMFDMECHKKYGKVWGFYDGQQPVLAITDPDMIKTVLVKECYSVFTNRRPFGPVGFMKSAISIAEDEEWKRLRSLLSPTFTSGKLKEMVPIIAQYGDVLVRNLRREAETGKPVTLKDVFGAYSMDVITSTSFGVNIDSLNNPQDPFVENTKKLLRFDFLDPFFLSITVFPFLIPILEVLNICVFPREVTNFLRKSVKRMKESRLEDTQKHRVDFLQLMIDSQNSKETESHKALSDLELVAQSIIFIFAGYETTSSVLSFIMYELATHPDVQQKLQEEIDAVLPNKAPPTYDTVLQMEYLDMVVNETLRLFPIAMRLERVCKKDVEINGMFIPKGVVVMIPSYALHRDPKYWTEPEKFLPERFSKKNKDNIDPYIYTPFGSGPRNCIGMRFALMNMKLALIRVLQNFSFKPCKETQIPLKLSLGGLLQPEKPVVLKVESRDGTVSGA

This experiment addresses Cytochrome P450 3A4 (Homo sapiens) (UniProt P08684). As to the kind of experiment: Cytochrome panel assay with activity outcomes. The following applies: recombinant CYP, pro-luciferin dealkylation, luminescence, p450-cyp3a4; series mostly up to 57.1 µM.
As to `CN(Cc1ccco1)c1ccnc(-c2cccc(C#N)c2)n1`, the AC50 was 12.6 µM (active).

For the compound `Clc1ccc2c(c1)C1=C(C(c3ccncc3)O2)C(c2ccc(Br)cc2)n2ncnc2N1` (stereo not given), the AC50 was 2.51 µM (active).

Consider `CC1(C)Oc2ccc(NC(=O)c3ccco3)cc2O1`, for which the AC50 entry was “inactive”.

Turning to `C[C@@]12CC(=O)[C@@H]3[C@@H](CCC4=CC(=O)CC[C@]43C)[C@@H]1CC=C2CC(=O)O`, the activity, negative = inhibition is -10.5% [at 11.4 µM] (inactive).

`O=c1c(-c2cccs2)nc2cnc(Oc3ccccc3)nc2n1C1CC1`: the AC50 entry was “inactive”.

For `CC(C)CNC(=O)c1ccc(COc2ccc(Cl)cc2Cl)o1`, the AC50 was 20 µM (active).

Consider `COc1ccc(/C=C(\C#N)C(=O)NCC2CCCO2)cc1OC` (stereo not given), for which the AC50 result is “inactive”.

Regarding `Cn1cnnc1SCC(=O)OCN1C(=O)c2ccccc2C1=O`, the AC50 result is “inactive”.

Take `CCCCCC(=O)Nc1cccc(-c2nc3ncccc3o2)c1`: the half-maximal activity concentration (AC50) is 15.8 µM (active).

`CCOCCCN1C(=O)CN(C2CCCCC2)C(=O)C1c1ccc(OCC)c(OC)c1` (stereo not given): the half-maximal activity concentration (AC50) is 12.6 µM (active).

As for `CNc1nc(-c2ccccc2C(F)(F)F)nc2ccccc12`, the AC50 entry was “inactive”.

As for `FC(F)(F)c1ccccc1-c1nc(Nc2ccncc2)c2ccccc2n1`, the half-maximal activity concentration (AC50) is 0.631 µM (active).

With `Cc1cc([N+](=O)[O-])nn1Cc1ccccc1F`, the AC50 result is “inactive”.

As for `CCn1c(COc2ccccc2)nnc1SCC(=O)Nc1cc(OC)ccc1OC`, the AC50 was 10 µM (active).

Turning to `Cc1cc(OC(=O)c2cc(F)c(F)cc2Cl)nc(C)n1`, the AC50 result was “inactive”.

`CO[C@@H]1COC(=O)[C@H](Cc2ccccc2)NC(=O)C/C=C\[C@@H](C)[C@H](OC)COC(=O)[C@@H](C)NC(=O)C/C=C\[C@H]1C`: the activity, negative = inhibition was -25.2% [at 11.4 µM] (inactive) and -29.9% [at 11.4 µM] (inactive).

As for `CC(=O)N1CCN(c2ccccc2NC(=O)COc2ccc(Br)cc2)CC1`, the concentration at half-maximal activity (AC50) is 4.47 µM (active).

On to `COc1cc(CNC(=O)CCCC/C=C\C(C)C)ccc1O`, for which the AC50 is 3.98 µM (active) and 7.94 µM (active).

For the compound `CCc1nnc(NS(=O)(=O)c2ccc(N=Cc3c(C)[nH]n(-c4ccc(C)cc4)c3=O)cc2)s1`, the half-maximal activity concentration (AC50) was 22.4 µM (active).

`CC(C)c1cccc2c([Si](C)(C)C)c3c(nc12)-c1cccc(=O)n1C3`: the AC50 was 25.1 µM (active).

For `CC1CCN(C(=O)CN(C)S(=O)(=O)c2cccc3nsnc23)CC1`, the concentration at half-maximal activity (AC50) is 3.55 µM (active).

As for `Cc1ccc(-n2[nH]c(C)c(C=Nc3ccc4[nH]c(=O)[nH]c4c3)c2=O)cc1C`, the half-maximal activity concentration (AC50) is 14.1 µM (active).

Take `Cc1noc(NS(=O)(=O)c2ccc(N)cc2)c1C`: the AC50 entry is “inactive”.

For `CN(C)CCn1c(CO)nc2c1c(=O)n(C)c(=O)n2C`, the activity, negative = inhibition is -3.94% [at 11.4 µM] (inactive).

For the compound `Cc1cc2c(ncn2Cc2ccccc2)c([N+](=O)[O-])c1C`, the AC50 entry is “inactive”.

Regarding `CC(C)CO/N=C1/C[C@@H](O)[C@@H](O)[C@@H]2[C@@H]3C(=O)N(C[C@@H]4CCCO4)C(=O)[C@H]3CC[C@@H]12`, the activity, negative = inhibition was -19.4% [at 11.4 µM] (inactive).

As for `CCOC(=O)CSc1cc(C(F)(F)F)nc(-c2ccccn2)n1`, the AC50 result is “inactive”.

Take `Cc1c(C)c2c(c(C)c1O)CC[C@@](C)(CCC[C@@H](C)CCC[C@@H](C)CCCC(C)C)O2`: the AC50 result is “inactive”.

For the compound `Cc1ccc(S(=O)(=O)N2CCN(S(C)(=O)=O)C2)cc1`, the activity, negative = inhibition is -0.447% [at 11.4 µM] (inactive).

For `Cc1cc([N+](=O)[O-])ccc1-c1ccc(C2Nc3ccccc3C(=O)N2O)o1` (stereo not given), the half-maximal activity concentration (AC50) was 7.08 µM (active).

On to `O=C(OCC#CCSc1nnc(-c2cccc3ccccc23)o1)c1ccco1`, for which the half-maximal activity concentration (AC50) was 7.94 µM (active).

Consider `CCc1ccc(NC(=O)C2CCN(S(=O)(=O)c3c(C)[nH]c(=O)[nH]c3=O)CC2)cc1`, for which the AC50 result is “inactive”.

As for `COc1ccc(CC(=O)O/N=C(\N)Cc2ccc(OC)cc2)cc1`, the half-maximal activity concentration (AC50) was 10 µM (active).

In the case of `CCCNC(=O)OC[C@@H]1O[C@H](CCO/N=C2\c3cc(OC)ccc3O[C@H](c3cccc(OC)c3)[C@H]2O)C=C[C@@H]1Oc1ccc(OC)cc1`, the AC50 was 5.01 µM (active).

For `O=C(O)c1ccccc1-c1ccccc1C(=O)Nc1ccc2c(c1)Cc1cc(F)ccc1-2`, the activity, negative = inhibition is -16.4% [at 11.4 µM] (inactive).

`CCCCC(=O)N/N=C(\C)CC(=O)Nc1cc(Cl)ccc1OC`: the concentration at half-maximal activity (AC50) is 4.47 µM (active).

Take `C#CCCCO/N=C1/C[C@@H](O)[C@@H](O)[C@@H]2[C@@H]3C(=O)N(CC)C(=O)[C@H]3CC[C@H]12`: the activity, negative = inhibition is -27.7% [at 11.4 µM] (inactive).

On to `OC1CC2CC[C@H](C1)N2CCCN1c2ccccc2Sc2ccc(Cl)cc21` (stereo not given in full), for which the activity, negative = inhibition was -4.29% [at 11.4 µM] (inactive).

As to `CCn1c2ccccc2c2cc(NS(=O)(=O)c3ccccc3C)ccc21`, the half-maximal activity concentration (AC50) was 1 µM (active).

On to `Fc1cccc(Cl)c1CSc1ncn[nH]1`, for which the AC50 was 4.47 µM (active).

As for `CN(C)CCC=C1c2ccccc2C=Cc2ccccc21`, the AC50 result is “inactive”.

Turning to `CCC(=O)O[C@@H]1[C@H](C)O[C@H](O[C@H]2[C@@H](N(C)C)[C@H](O)[C@@H](O[C@@H]3[C@@H](CC=O)C[C@@H](C)[C@@H](O)/C=C\C=C/C[C@@H](C)OC(=O)C[C@@H](OC(=O)CC)[C@H]3OC)O[C@H]2C)C[C@]1(C)O`, the AC50 result is “inactive”.

As for `CC(=O)N1CCC2(CC1)CCN(c1ccccn1)CC2`, the AC50 result is “inactive”.

For the compound `O=C(c1ccccc1)c1ccc2n1CC[C@H]2C(=O)O`, the AC50 result was “inactive”.

In the case of `C[C@@H]1NC(=O)C/C=C\[C@@H](C)[C@@H]2C=C[C@H](O)[C@@H](COC(=O)[C@H](C)NC(=O)C/C=C\[C@@H](C)[C@@H]3C=C[C@H](O)[C@@H](COC1=O)O3)O2`, the activity, negative = inhibition is 6.73% [at 11.4 µM] (inactive).

Regarding `COCCNC(=O)CSc1nc2ccc(N3CCOCC3)cc2c(=O)n1Cc1ccc(OC)cc1`, the concentration at half-maximal activity (AC50) is 5.01 µM (active).

In the case of `C/C(=N\NC(=O)c1cccc(C)c1)c1cccc(NC(=O)c2ccco2)c1`, the activity, negative = inhibition is -7.23% [at 2.29 µM] (inactive).

Turning to `CC(=O)Nc1nc2ccccc2n1Cc1ccccc1`, the AC50 entry is “inactive”.

With `COc1cccc(-c2nc(NCc3cccnc3)c3ccccc3n2)c1`, the AC50 is 2 µM (active).

Consider `CCOC(=O)Nc1ccc(C(=O)NCC2CCCO2)cc1` (stereo not given), for which the AC50 entry is “inactive”.

Turning to `COc1ccccc1CN1CCC2(CC1)CCN(C(=O)c1cccn1C)CC2`, the AC50 result is “inactive”.

Consider `CN1CCN(C(=O)c2ccc3c(=O)n4c(nc3c2)CCCCC4)CC1`, for which the AC50 entry is “inactive”.

As to `Cn1cnc([N+](=O)[O-])c1Sc1nc(N)nc2c1ncn2Cc1ccccc1`, the activity, negative = inhibition is -11.4% [at 11.4 µM] (inactive).

For the compound `COC(=O)c1nc(NC(=O)c2ccccc2)n[nH]1`, the AC50 entry is “inactive”.

In the case of `Cc1nc2c(OCc3ccccc3)cccn2c1CC#N`, the AC50 is 15.8 µM (active).

With `COc1cccc(-c2ccc3ncnc(NCCc4c[nH]c5ccc(OC)cc45)c3c2)c1`, the AC50 was 1.26 µM (active).

As to `CCCCC(=O)Nc1ccc(C)c(O)c1`, the activity, negative = inhibition is 9.17% [at 2.29 µM] (inactive).

`O=c1ccc(NS(=O)(=O)c2ccc(Cl)cc2)cn1Cc1ccc(Cl)c(Cl)c1`: the half-maximal activity concentration (AC50) is 5.62 µM (active).

Consider `CC(=O)N1CCC2(CC1)CCN(C(=O)Nc1cccc(F)c1)CC2`, for which the AC50 result was “inactive”.

On to `CCOc1ccc(-c2nnc3ccc(SC)nn23)cc1`, for which the AC50 result was “inactive”.

Take `Cc1ccc(C(=O)N(CN2CCCC2=O)c2ccccc2)cc1C`: the concentration at half-maximal activity (AC50) is 12.6 µM (active).

With `O=C(Nc1ccc(Cl)cc1)NC1CCCCC1`, the activity, negative = inhibition is 9.33% [at 2.29 µM] (inactive).

Take `COc1cc([C@@H](O)CO)ccc1OS(=O)(=O)O`: the AC50 result is “inactive”.

With `c1ccc(SC(Sc2ccccc2)c2ccc3c(c2)OCO3)cc1`, the AC50 was 2.51 µM (active).

`CCOCCCN1C(=O)CN(C2CCCCCC2)C(=O)C1c1ccc(OC)cc1` (stereo not given): the AC50 was 12.6 µM (active).

Turning to `CC[n+]1c(P(=O)([O-])c2ccccc2)[nH]c2ccccc21`, the activity, negative = inhibition is -3.39% [at 2.29 µM] (inactive).

For the compound `Nc1nccc(Nc2ccc(S(N)(=O)=O)cc2)n1`, the activity, negative = inhibition is -5.22% [at 11.4 µM] (inactive).

With `Clc1ccc(C(c2nnnn2C2CCCC2)N2CCN(Cc3ccncc3)CC2)cc1` (stereo not given), the concentration at half-maximal activity (AC50) was 2 µM (active).

`CCOC(=O)N/N=C1/C[C@@H](O)[C@@H](O)[C@@H]2[C@@H]3C(=O)N(C4CCCCC4)C(=O)[C@H]3CC[C@H]12`: the activity, negative = inhibition is -24.5% [at 11.4 µM] (inactive).

As for `CC(=O)NC1(c2cccc(F)c2)CCN(CC(=O)NC(C)C)CC1`, the AC50 result is “inactive”.

With `C=CCn1c(C(C)NC(=O)c2ccccc2)n[nH]c1=S` (stereo not given), the activity, negative = inhibition is -3.87% [at 11.4 µM] (inactive).

With `O=C(NCCN1CCN(C(=O)C(c2ccccc2)c2ccccc2)CC1)C(=O)Nc1ccccc1`, the AC50 result is “inactive”.

In the case of `COc1cccc(NC(=O)C2c3cc(OC)c(OC)cc3C(=O)N(C)C2c2cccnc2)c1` (stereo not given), the AC50 is 12.6 µM (active).

For `CCCc1nnc(NC(=O)C(CC)OC(=O)c2cc(C)nc3ccccc23)s1` (stereo not given), the AC50 is 12.6 µM (active).

`CCCc1cc2c(cc1NC(=O)c1ccccc1C)OCO2`: the AC50 was 2.51 µM (active).

Regarding `COc1ccc(NC(=O)N2CC3(CCN(C(=O)c4cccn4C)CC3)C2)cc1`, the AC50 result was “inactive”.

As to `COc1ccccc1CNCC(O)(c1ccc(Cl)cc1)c1ccc(Cl)cc1`, the half-maximal activity concentration (AC50) is 3.55 µM (active).

Regarding `Cn1c(=O)c2[nH]c(CCCCc3nc4ccccc4[nH]3)nc2n(C)c1=O`, the activity, negative = inhibition was -19% [at 11.4 µM] (inactive).

For `COC(=O)Nc1nc2ccc(C(=O)c3ccccc3)cc2[nH]1`, the activity, negative = inhibition was -1.41% [at 25.6 µM] (inactive).

For the compound `COC(=O)[C@@]1(Cc2ccc(F)cc2)[C@H]2c3cc(C(=O)N(C)C)n(CCCNc4ccc(C(F)(F)F)cc4Cl)c3C[C@H]2CN1C(=O)c1ccccc1`, the AC50 was 1.58 µM (active).

Consider `COC(=O)c1cc(=O)n(C2CC2)c(=NC2CC2)s1`, for which the AC50 entry was “inactive”.

As to `COc1ccc(CNC(=O)c2csc(Cc3ccc(Cl)cc3)n2)cc1`, the AC50 is 3.55 µM (active).

Regarding `CN(Cc1ccco1)c1ncnc2ccc(-c3ccoc3)cc12`, the AC50 is 25.1 µM (active).

`O=C(CCN1C(=O)c2ccccc2C1=O)Oc1ccc2ccccc2c1`: the AC50 entry was “inactive”.

Take `COC(=O)[C@@H]1CC[C@H](C)[C@@H](c2ccc(C)cc2)N1C(=O)c1ccc(/C=N\O[C@@H](C)c2cn([C@H](CO)Cc3ccccc3)nn2)cc1`: the AC50 was 1.26 µM (active) and 3.16 µM (active).

The record behind these values is PubChem BioAssay AID1851 (National Center for Advancing Translational Sciences (NCATS), 2009).
